A short description of assay [1]: qHTS assay to identify small molecule agonists of the vitamin D receptor (VDR) signaling pathway - cell viability counter screen (AID 743224). Note: nearly all actives have a fitted effect of over 50% in size. Note: potency is the fitted concentration of half-maximal effect. An outline of the steps: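 Counter screen run in the same wells as the VDR-bla reporter assay: CellTiter-Glo luminescence, 30 min at room temperature, after 16 h compound treatment at 37C of cells pre-plated for 4 h.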
In general terms: In qHTS, concentration-response curves come from the screen itself.

Assay [2] can be described thus: qHTS assay to identify small molecule antagonists of the vitamin D receptor (VDR) signaling pathway - cell viability counter screen (AID 743225). Note: nearly all actives have a fitted effect of over 50% in size. A digest of the protocol: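 Cells (VDR-UAS-bla HEK 293T) are plated, rested 4 h at 37C, dosed with compound and 3 nM final 1-alpha,25-dihydroxy vitamin D3, and incubated 16 h. Viability is taken from CellTiter-Glo luminescence in the reporter wells.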

A short description of assay [3]: qHTS assay to identify small molecule agonists of the endoplasmic reticulum stress response signaling pathway (AID 1159516; active = well fitted activation curve with a large enough effect in the signal ratio in the repeat runs, not every such curve was filed as active; the % refers to the signal ratio). A digest of the protocol:
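Ratiometric FRET readout (405 nm excitation; 460 and 530 nm emission) of a beta-lactamase gene driven by the ER stress response element, after 2 hr substrate loading. HeLa ESRE-bla cells were seeded overnight and treated with compounds for only 5 hr at 37 C.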

A short description of assay [4]: qHTS assay to identify small molecule agonists of the endoplasmic reticulum stress response signaling pathway - cell viability counter screen (AID 1159517; calls by dose curve; note: nearly all actives have a fitted effect of over 50% in size; note: potency is the fitted concentration of half-maximal effect). A digest of the protocol:
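In parallel with the ESRE reporter read, cytotoxicity was scored by CellTiter-Glo luminescence (30 min, room temperature) on HeLa ESRE-bla cells dosed for 5 hr.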

A short description of assay [5]: qHTS assay to identify small molecule antagonists of the retinoid-related orphan receptor gamma (ROR-gamma) signaling pathway - cell viability counter screen (AID 1159520). Note: nearly all actives have a fitted effect of over 50% in size. Note: potency is the fitted concentration of half-maximal effect. An outline of the steps: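 Tet-on ROR gamma CHO cells were given compounds for 2 hr, then doxycycline hyclate at 1 uM final, and incubated 16 hr at 37 C. Viability was measured as ATP content by CellTiter-Glo luminescence.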

Assay [6] addresses Nuclear receptor ROR-gamma (Homo sapiens) (UniProt P51449). Briefly: qHTS assay to identify small molecule antagonists of the retinoid-related orphan receptor gamma (ROR-gamma) signaling pathway (AID 1159521; note: nearly all actives have a fitted effect of over 50% in size; note: potency is the fitted concentration of half-maximal effect). An outline of the steps: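 RORγ antagonism is scored from reduced reporter luminescence in Tet-on CHO cells. Induction used 1 uM final doxycycline hyclate for 16 h at 37 C, following a 2 h compound exposure.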

A short description of assay [7]: qHTS assay to identify small molecule agonists of the AP-1 signaling pathway - cell viability counter screen (AID 1159525; calls by dose curve; note: nearly all actives have a fitted effect of over 55% in size). A digest of the protocol:
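Same-well cytotoxicity counter screen of the Tox21 10K library in ME-180 cells. The readout is ATP-dependent luminescence after 5 h compound treatment. Data are normalised to DMSO and tetra n-octyl ammonium bromide controls.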

Assay [8] can be described thus: qHTS assay to identify small molecule agonists of the AP-1 signaling pathway (AID 1159526; calls by dose curve).
In assay [9] the target is Retinoic acid receptor RXR-alpha (Homo sapiens) (UniProt P19793). Briefly: qHTS assay to identify small molecule agonists of the RXR signaling pathway (AID 1159527; calls by dose curve; note: nearly all actives have a fitted effect of over 35% in size). A digest of the protocol: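 qHTS of the Tox21 10K library in GeneBLAzer RXR-alpha HEK 293T cells carrying a beta-lactamase reporter […]; 16 hr treatment, 9-cis retinoic acid as agonist control, FRET read-out.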
Retinoic acid receptor RXR-alpha (Homo sapiens), sequence (P19793 whole entry, looked up): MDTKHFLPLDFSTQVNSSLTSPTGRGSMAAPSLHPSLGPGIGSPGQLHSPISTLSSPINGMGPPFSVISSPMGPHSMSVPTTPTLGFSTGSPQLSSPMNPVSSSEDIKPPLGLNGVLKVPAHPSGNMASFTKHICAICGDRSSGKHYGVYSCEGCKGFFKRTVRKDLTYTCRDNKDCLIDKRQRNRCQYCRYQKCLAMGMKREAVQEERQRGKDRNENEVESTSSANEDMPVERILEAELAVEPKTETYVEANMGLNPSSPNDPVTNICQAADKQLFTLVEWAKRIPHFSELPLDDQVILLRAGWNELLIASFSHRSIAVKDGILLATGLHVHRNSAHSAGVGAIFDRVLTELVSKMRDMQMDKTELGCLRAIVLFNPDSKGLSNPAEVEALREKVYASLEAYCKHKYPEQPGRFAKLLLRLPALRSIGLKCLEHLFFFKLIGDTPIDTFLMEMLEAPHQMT

The nature of assay [10]: qHTS assay to identify small molecule agonists of the RXR signaling pathway - cell viability counter screen (AID 1159529). A digest of the protocol:
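Cell viability is measured by CellTiter-Glo luminescence, 30 min at room temperature, in wells already read for beta-lactamase. Engineered HEK 293T cells (RXR-alpha-UAS-bla) are dosed 16 hr at 37 C. Tetraoctyl ammonium bromide serves as positive control.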

A short description of assay [11]: qHTS assay to identify small molecule antagonists of the retinoid acid receptor (RAR) signaling pathway - cell viability counter screen (AID 1159551). Note: nearly all actives have a fitted effect of over 35% in size. Note: potency is the fitted concentration of half-maximal effect. A digest of the protocol: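 Cytotoxicity counter screen: ATP content quantified by CellTiter-Glo luminescence in C3RL4 cells treated 6 hr at 37 C with compound and retinol (1 uM final). Cells plated at 1,000/well and cultured overnight before dosing.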

A short description of assay [12]: qHTS assay to identify small molecule agonists of the NFkB signaling pathway - cell viability counter screen (AID 1159515; calls by dose curve; note: series mostly up to about 61 µM; nearly all actives have a fitted effect of over 55% in size). A digest of the protocol: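 Read by CellTiter-Glo luminescence (30 min, room temperature) in the wells also used for the beta-lactamase FRET read. ME-180 NFkB-bla cells at 2,000 per well were plated overnight, then exposed to compound for 5 hr at 37 C.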

Assay [13] is described as follows: qHTS assay to identify small molecule antagonists of the retinoic acid receptor (RAR) signaling pathway (AID 1159552; note: nearly all actives have a fitted effect of over 50% in size; note: potency is the fitted concentration of half-maximal effect). A digest of the protocol: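 Quantitative HTS in C3RL4 RARE-luciferase reporter cells. Compounds were added with 1 uM (final) retinol; luminescence was read after 6 hr.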
Assay [14] is described as follows: qHTS assay to identify small molecule agonists of the retinoic acid receptor (RAR) signaling pathway (AID 1159553). Note: potency is the fitted concentration of half-maximal effect. An outline of the steps: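 Luminescence was measured 30 min after luciferase reagent addition at room temperature. Before that, C3RL4 reporter cells (1,000 per well, plated overnight) were treated with compound for 6 hr at 37 C and 5% CO2.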
The nature of assay [15]: qHTS assay to identify small molecule agonists of the estrogen related receptor (ERR) signaling pathway (AID 1224820). A digest of the protocol:
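After 6 h plating (2,000 cells/well) and 18 h compound treatment at 37 C, ERR cells were lysed with One-Glo and luminescence read after 30 min at room temperature.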

The test system of assay [16] is estrogen-related receptor alpha (ERRalpha) with PGC-1alpha coactivator, human. Briefly: qHTS assay to identify small molecule antagonists of the estrogen related receptor signaling pathway with the pleiotropic PPARgamma coactivator (PGC) (AID 1224821; calls by dose curve). A digest of the protocol: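 Luminescence from One-Glo luciferase reagent (30 min, room temperature) measured after 18 h compound treatment at 37 °C. Cells carry the PGC/ERR reporter and were seeded 6 h prior to dosing.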

Values joined by “and” are separate entries in the source; they are usually repeats but may differ in a detail not shown here. Identical values can stand only once. Records with an inconclusive call do not appear. The source holds several records for some structures; these can differ, active in one and inactive in another. Active and inactive are the calls of the source. Unless noted, calls come from the whole dose curve; as a rule, active = well fitted curve in the direction sought with a large enough effect in the repeat runs; inconclusive = weak or mixed curves; inactive = no such curve, though single readings can be large; an effect the other way counts as inactive or inconclusive.

In the case of `O=C(O)c1ccc([N+](=O)[O-])cc1`, the Potency entry in assay [1], in assay [2], in assay [4], in assay [5], in [6] and in [7] was “inactive” each time. Besides, the Potency entry in [8], in assay [9], in assay [10] and in assay [11] was “inactive” throughout. Also, the outcome in assay [3] was inactive.
As to `ClC1=C(Cl)C(Cl)(Cl)C(Cl)=C1Cl`, the Potency result in assay [1], in assay [2], in assay [6], in assay [8], in assay [9] and in [10] was “inactive” each time. The Potency entry in assay [11] and in assay [13] was “inactive” in each case. Moreover, in assay [12], the compound was called inactive. Further, the Potency in assay [4] is 27.7 µM (active) and 49 µM (active); in [5], 7.74 µM (active) and 6.11 µM (active); in assay [14], “inactive and 68.6 µM (active)”.
As to `C=C(C#N)C(=O)OCC`, the Potency result in assay [1], in assay [2], in assay [4], in [5], in [6] and in assay [7] was “inactive” throughout. The Potency entry in assay [8], in [9], in assay [10], in [11], in assay [13] and in assay [14] was “inactive” throughout.
Turning to `CCCCCCOC(C)=O`, the Potency result in assay [1], in [2], in [4], in [5], in assay [7] and in assay [8] was “inactive” in each case. Further, the Potency result in [9], in [10] and in assay [11] was “inactive” in each case.
`Cc1cc(O)c2c(c1)C(=O)c1cc(O)cc(O)c1C2=O`: the Potency in assay [1] is 24 µM (active) and inactive; in assay [14], 9.47 µM (active). For the same compound, the Potency entry in assay [2], in [4], in assay [6], in assay [9], in [10] and in assay [11] was “inactive” each time. For the same compound, the Potency result in assay [13], in assay [15] and in assay [16] was “inactive” in each case. In addition, the compound was classed as inactive in assay [3].
On to `Cc1ccc(N)c(S(=O)(=O)O)c1`, for which the Potency result in [1], in [2], in [4], in assay [5], in [6] and in assay [7] was “inactive” in each case. Also, the Potency entry in assay [8], in assay [9], in assay [10], in [11], in assay [13] and in assay [14] was “inactive” each time. Besides, the compound was called inactive in assay [12] and in [3].
Take `CCCCCCCCCC(=O)O`: the Potency result in assay [1], in assay [2], in assay [4], in [5], in assay [6] and in assay [7] was “inactive” throughout. Moreover, the Potency entry in [8], in assay [10], in assay [11], in assay [13] and in [14] was “inactive” in each case. Further, the outcome in [12] and in assay [3] was inactive.
As for `O=[N+]([O-])c1cc(N(CCO)CCO)ccc1NCCO`, the Potency result in assay [1], in [2], in assay [4], in [8], in assay [9] and in assay [10] was “inactive” each time. In addition, the Potency entry in assay [14] was “inactive”. For the same compound, in assay [3], the compound was classed as inactive. Also, the Potency was 48.5 µM (active) and 48.6 µM (active) in assay [11]; 30.6 µM (active) in assay [13].
As to `CCCCCC/C=C/CCCCCCCC(=O)O`, the Potency entry in assay [1], in [2], in assay [4], in assay [5], in assay [6] and in assay [7] was “inactive” each time. Also, the Potency result in [8], in assay [9], in assay [10], in assay [11], in [13] and in [14] was “inactive” throughout. In addition, in assay [3], the result was inactive.
On to `CCCCCCCCC`, for which the Potency result in assay [1], in assay [2], in assay [4], in assay [5], in assay [6] and in [7] was “inactive” throughout. The Potency entry in [8], in assay [9], in [10] and in assay [11] was “inactive” throughout. In addition, the compound was classed as inactive in assay [3].
Regarding `OC[C@@H](O)[C@H](O)[C@H](O)[C@@H](O)CO`, the Potency entry in assay [1], in [2], in assay [4], in assay [5], in assay [6] and in [7] was “inactive” in each case. In addition, the Potency entry in [8], in [9], in assay [10], in [11], in assay [13] and in assay [14] was “inactive” in each case. For the same compound, in assay [12], the call was inactive.
Turning to `O=C(c1ccc(O)cc1)c1ccc(O)cc1O`, the Potency entry in assay [1], in assay [2], in assay [4], in assay [5], in assay [6] and in [7] was “inactive” each time. In addition, the Potency result in assay [8], in assay [13] and in assay [14] was “inactive” each time. In assay [12], the result was inactive.
Regarding `CCCCC(CC)COC(C)=O` (stereo not drawn), the Potency result in assay [1], in [2], in [4], in assay [5], in assay [6] and in assay [8] was “inactive” in each case. Besides, the Potency result in assay [9], in assay [10], in assay [11], in assay [13] and in assay [14] was “inactive” throughout. For the same compound, in [3], the compound was classed as inactive.
For `C=C1C2CCC(C2)C1(C)C` (stereo not drawn), the Potency result in assay [1], in [2], in assay [4], in [5], in assay [6] and in assay [8] was “inactive” in each case. Further, the Potency entry in [9], in assay [10], in assay [11], in assay [13] and in assay [14] was “inactive” in each case.
In the case of `CC1(C)O[C@@H]2C[C@H]3[C@@H]4C[C@H](F)C5=CC(=O)CC[C@]5(C)[C@H]4[C@@H](O)C[C@]3(C)[C@]2(C(=O)CO)O1`, the Potency result in [1], in assay [2], in assay [4], in [5], in assay [6] and in assay [7] was “inactive” each time. For the same compound, the Potency result in assay [8], in assay [9], in assay [10], in [11], in assay [13] and in assay [14] was “inactive” each time. Besides, the outcome in [12] and in assay [3] was inactive.
For `c1ccc2ccccc2c1`, the Potency result in [1], in assay [2], in assay [4], in [5], in assay [6] and in assay [8] was “inactive” in each case. Besides, the Potency entry in [10], in assay [11], in assay [13] and in assay [14] was “inactive” in each case. Further, the compound was classed as inactive in assay [3].
In the case of `O=[N+]([O-])c1cccc(Cl)c1`, the Potency result in assay [1], in [2], in [4], in assay [5], in [6] and in assay [7] was “inactive” in each case. In addition, the Potency entry in assay [8], in assay [9], in assay [10], in assay [11], in [13] and in [14] was “inactive” each time. Also, the result in [12] was inactive.
With `O=C(c1cc(O)c(O)c(O)c1)c1ccc(O)c(O)c1O`, the Potency result in [1], in assay [2], in assay [4], in [5], in assay [7] and in assay [8] was “inactive” in each case. For the same compound, the Potency result in [9], in assay [10], in [11], in assay [13] and in assay [14] was “inactive” each time. Also, the compound was called inactive in [12] and in assay [3]. Also, in assay [6], the Potency is 21.7 µM (active) and inactive.
In the case of `Cc1cc(=O)[nH]c(C(C)C)n1`, the Potency result in assay [1], in assay [2], in assay [4], in assay [5], in assay [6] and in assay [7] was “inactive” throughout. The Potency entry in assay [8], in assay [9], in assay [10], in assay [11], in [13] and in [14] was “inactive” in each case. The compound was classed as inactive in assay [12].
